Laboratory results: PubChem BioAssay (EPA / NIEHS)
Records with an inconclusive call do not appear. Calls of active or inactive are those of the source. Rule for the calls, unless noted: active = hit-call score of the fitted dose curve at least 0.9, where 1 is the maximum; inconclusive = response in the unintended direction; inactive = score below 0.9.

Assays:
[1] = target: human Norepinephrine Transporter (NET), SLC6A2 (gene 6530) (UniProt P23975); experiment: NVS_TR_hNET: NovaScreen (NVS) Transporter Assay for human Norepinephrine Transporter (NET) (AID 2283377);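 note: cell-free membrane protein extracted from CHO cells expressing human NET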;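 for AC50: displacement of radioligand from human NET seen as loss of scintillation signal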
Chain of human Norepinephrine Transporter (NET), SLC6A2 (gene 6530) (P23975 whole entry, looked up): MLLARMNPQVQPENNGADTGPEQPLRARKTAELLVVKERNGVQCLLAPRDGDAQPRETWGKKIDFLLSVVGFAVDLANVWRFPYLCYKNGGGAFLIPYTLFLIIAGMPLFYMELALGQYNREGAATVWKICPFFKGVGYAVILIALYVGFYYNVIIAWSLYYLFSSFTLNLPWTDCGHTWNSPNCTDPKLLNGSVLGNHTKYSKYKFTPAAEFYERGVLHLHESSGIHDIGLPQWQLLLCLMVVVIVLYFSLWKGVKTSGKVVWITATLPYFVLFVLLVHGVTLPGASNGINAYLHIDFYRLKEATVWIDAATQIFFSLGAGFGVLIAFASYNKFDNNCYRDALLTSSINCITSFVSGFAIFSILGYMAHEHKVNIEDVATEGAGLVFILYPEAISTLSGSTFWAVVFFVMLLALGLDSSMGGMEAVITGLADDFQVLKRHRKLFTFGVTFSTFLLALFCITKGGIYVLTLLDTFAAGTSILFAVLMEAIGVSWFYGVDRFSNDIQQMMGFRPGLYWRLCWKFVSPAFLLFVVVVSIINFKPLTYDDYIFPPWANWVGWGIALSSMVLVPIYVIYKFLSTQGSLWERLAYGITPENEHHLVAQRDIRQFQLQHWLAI
In short: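 Scintillation counts of filter-retained radioligand served as the readout, taken 1 h post-dosing in a cell-free CHO-derived system. Test chemicals ran first at 25 uM in duplicate; confirmed hits were retested across concentrations.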

[2] = target: mouse Estrogen Receptor alpha (Era), Esr1 (gene 13982) (UniProt P19785); experiment: NVS_NR_mERa: NovaScreen (NVS) Nuclear Receptor Binding Assay for mouse Estrogen Receptor alpha (Era) (AID 2283378);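 note: hit means loss of bound radioligand signal relative to DMSO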
Chain of mouse Estrogen Receptor alpha (Era), Esr1 (gene 13982) (P19785 whole entry, looked up): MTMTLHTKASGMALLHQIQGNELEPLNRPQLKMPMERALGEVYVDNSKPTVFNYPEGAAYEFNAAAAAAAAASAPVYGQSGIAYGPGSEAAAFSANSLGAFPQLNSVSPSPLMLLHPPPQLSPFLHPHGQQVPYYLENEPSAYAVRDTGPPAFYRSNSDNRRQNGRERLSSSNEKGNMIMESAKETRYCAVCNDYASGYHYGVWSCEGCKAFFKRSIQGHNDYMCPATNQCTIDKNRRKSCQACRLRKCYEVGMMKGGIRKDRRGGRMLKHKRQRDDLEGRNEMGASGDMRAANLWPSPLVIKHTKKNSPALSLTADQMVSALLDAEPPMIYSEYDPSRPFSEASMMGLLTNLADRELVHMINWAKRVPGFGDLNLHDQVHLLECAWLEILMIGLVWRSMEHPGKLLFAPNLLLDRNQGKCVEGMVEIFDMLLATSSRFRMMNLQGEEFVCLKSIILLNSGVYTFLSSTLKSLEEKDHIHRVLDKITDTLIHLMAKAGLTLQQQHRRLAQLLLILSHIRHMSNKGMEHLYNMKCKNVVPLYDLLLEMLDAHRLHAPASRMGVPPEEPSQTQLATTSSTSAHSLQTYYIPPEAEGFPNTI
In short: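 Cell-free radioligand binding with extracted mouse Era protein; competitive displacement of radiolabelled ligand, read by filter-based scintillation counting 18 hours after dosing. Loss of signal versus DMSO baseline taken as binding; single screening concentration 25 uM, actives followed in concentration series.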

[3] = target: Estrogen receptor beta (Homo sapiens) (UniProt Q92731); experiment: OT_ER_ERbERb_1440: Odyssey Thera (OT) 24-hour HEK293T Protein-Complementation Assay for Estrogen Receptor-beta/-beta Homodimer (AID 2283380);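 note: fluorescence gain from ER beta LBD homodimer complementation read by laser scanning cytometry; scored as signal increase over DMSO baseline for both agonists and antagonists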
Chain of Estrogen receptor beta (Homo sapiens) (Q92731 whole entry, looked up, the tested form may be a part): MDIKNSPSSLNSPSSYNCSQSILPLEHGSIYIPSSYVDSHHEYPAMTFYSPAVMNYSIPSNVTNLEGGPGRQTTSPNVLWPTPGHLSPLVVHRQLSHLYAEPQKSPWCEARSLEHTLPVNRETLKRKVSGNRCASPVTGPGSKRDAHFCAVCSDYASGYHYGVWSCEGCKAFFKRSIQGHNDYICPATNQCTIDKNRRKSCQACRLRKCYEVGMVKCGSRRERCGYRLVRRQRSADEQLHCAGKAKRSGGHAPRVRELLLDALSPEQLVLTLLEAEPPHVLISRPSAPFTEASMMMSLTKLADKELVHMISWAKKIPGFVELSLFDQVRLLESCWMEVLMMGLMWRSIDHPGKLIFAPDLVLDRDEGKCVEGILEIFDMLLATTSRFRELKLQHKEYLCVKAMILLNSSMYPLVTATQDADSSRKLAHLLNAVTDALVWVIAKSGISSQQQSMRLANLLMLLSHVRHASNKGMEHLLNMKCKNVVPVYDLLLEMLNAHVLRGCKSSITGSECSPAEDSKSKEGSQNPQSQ
In short: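 Fluorescence increase, nuclear for agonists or whole-cell for antagonists, relative to DMSO vehicle, quantified by laser scanning cytometer after fixation and Draq5 staining. Readout from 24 h treatment of HEK293T cells carrying complementation-paired ER beta LBD (aa 310-547).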

[4] = tested on: rat Norepinephrine Transporter (NET), gene 83511; experiment: NVS_TR_rNET: NovaScreen (NVS) Transporter Assay for rat Norepinephrine Transporter (NET) (AID 2283373)
In short: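 Rat forebrain membranes; radioligand binding measured by filter-based scintillation counting 1 hour after dosing. Loss of specific binding versus DMSO baseline scored; primary screen in duplicate at 25 uM, actives followed up in concentration series.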

[5] = target: human Dopamine Transporter (DAT), SLC6A3 (gene 6531) (UniProt Q01959); experiment: NVS_TR_hDAT: NovaScreen (NVS) Transporter Assay for human Dopamine Transporter (DAT) (AID 2283374);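 note: activity means loss of bound radioligand signal relative to DMSO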
Chain of human Dopamine Transporter (DAT), SLC6A3 (gene 6531) (Q01959 whole entry, looked up): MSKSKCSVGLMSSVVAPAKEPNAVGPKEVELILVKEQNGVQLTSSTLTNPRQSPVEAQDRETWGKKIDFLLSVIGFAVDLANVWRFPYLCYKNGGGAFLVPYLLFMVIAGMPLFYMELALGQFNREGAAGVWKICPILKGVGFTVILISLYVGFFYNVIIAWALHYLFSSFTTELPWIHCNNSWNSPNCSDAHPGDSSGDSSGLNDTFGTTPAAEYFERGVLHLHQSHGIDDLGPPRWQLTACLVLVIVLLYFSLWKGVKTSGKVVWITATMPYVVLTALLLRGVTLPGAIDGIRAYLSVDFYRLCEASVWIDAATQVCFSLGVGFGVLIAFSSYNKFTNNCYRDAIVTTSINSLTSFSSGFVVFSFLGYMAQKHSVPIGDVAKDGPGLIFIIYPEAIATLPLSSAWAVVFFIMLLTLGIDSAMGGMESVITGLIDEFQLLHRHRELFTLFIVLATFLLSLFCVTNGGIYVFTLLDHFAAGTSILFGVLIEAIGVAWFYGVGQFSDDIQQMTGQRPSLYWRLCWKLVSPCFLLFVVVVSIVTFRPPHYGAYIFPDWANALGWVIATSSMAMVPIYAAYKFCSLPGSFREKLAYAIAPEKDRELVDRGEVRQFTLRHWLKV
In short: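 Test chemicals were first screened in duplicate at 25 uM, with actives retested as concentration series. Displacement of a specific radioligand from cell-free human dopamine transporter was measured after 1 h by filtration and scintillation counting.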

[6] = target: Estrogen receptor (Homo sapiens) (UniProt P03372); experiment: OT_ERa_GFPERaERE_0480: Odyssey Thera (OT) 8-hour HeLa Transcription Induction Assay for Estrogen Receptor (AID 2283381; active = hit-call score of the fitted dose curve at least 0.9, where 1 is the maximum; inactive = score below 0.9)
Chain of Estrogen receptor (Homo sapiens) (P03372 whole entry, looked up): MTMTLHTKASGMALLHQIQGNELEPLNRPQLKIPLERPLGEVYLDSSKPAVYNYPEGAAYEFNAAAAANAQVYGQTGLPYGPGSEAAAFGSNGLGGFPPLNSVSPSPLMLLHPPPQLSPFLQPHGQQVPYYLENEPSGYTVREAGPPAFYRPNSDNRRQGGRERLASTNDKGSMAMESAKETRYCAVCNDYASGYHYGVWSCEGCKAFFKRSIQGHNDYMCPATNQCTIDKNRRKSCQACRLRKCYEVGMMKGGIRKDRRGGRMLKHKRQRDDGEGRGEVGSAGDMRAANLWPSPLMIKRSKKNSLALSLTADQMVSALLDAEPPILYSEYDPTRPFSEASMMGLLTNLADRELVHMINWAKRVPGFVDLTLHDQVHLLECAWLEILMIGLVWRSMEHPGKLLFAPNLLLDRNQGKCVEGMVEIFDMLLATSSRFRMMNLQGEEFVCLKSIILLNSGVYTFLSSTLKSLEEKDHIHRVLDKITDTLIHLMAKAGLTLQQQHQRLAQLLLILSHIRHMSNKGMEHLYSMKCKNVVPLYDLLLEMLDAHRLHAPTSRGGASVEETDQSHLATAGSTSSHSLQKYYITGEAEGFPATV
In short: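 Fluorescent reporter signal, imaged by microscopy and scored with image-analysis algorithms, was taken 8 h after chemical dosing of HeLa cells; activity was fitted upward relative to DMSO.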

[7] = target: Estrogen receptor (Homo sapiens) (UniProt P03372); experiment: OT_ERa_GFPERaERE_0120: Odyssey Thera (OT) 2-hour HeLa Transcription Induction Assay for Estrogen Receptor (AID 2283382)
In short: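 HeLa, 384-well, 2 h chemical exposure; GFP reporter induction (ERE), fluorescence microscopy; high content image analysis; positive fitting direction vs DMSO.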

[8] = target: Bile acid receptor (Homo sapiens) (UniProt Q96RI1); experiment: OT_FXR_FXRSRC1_0480: Odyssey Thera (OT) 8-hour HEK293T Protein-Complementation Assay for Farnesoid X receptor/SRC-1 Co-activator (AID 2283383)
Chain of Bile acid receptor (Homo sapiens) (Q96RI1 whole entry, looked up, the tested form may be a part): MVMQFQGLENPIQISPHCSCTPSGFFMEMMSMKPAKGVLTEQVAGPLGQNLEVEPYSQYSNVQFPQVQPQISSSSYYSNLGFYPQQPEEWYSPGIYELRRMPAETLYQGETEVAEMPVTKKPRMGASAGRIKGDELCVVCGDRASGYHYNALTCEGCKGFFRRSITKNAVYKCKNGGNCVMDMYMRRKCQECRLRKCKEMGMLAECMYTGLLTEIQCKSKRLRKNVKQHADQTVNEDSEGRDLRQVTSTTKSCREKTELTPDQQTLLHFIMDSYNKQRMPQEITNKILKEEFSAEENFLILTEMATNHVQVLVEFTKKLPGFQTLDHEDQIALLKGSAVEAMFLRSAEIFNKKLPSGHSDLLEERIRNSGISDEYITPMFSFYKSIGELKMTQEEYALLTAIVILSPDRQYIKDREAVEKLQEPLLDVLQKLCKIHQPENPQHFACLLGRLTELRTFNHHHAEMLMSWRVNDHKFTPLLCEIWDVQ
In short: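 Human kidney HEK293T cells carried FXR/SRC-1 fragment-complementation constructs. Compounds were added and incubated 8 h. Reporter reassembly upon receptor–co-activator interaction was then quantified by fluorescence, with curves fitted in the positive direction relative to DMSO.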

[9] = target: Agonist Androgen Response Element (ARE), AR (gene 367) (UniProt P10275); experiment: OT_AR_ARELUC_AG_1440: Odyssey Thera (OT) 24-hour CHO-K1 Luciferase Assay for Agonist Androgen Response Element (ARE) (AID 2283379)
Chain of Agonist Androgen Response Element (ARE), AR (gene 367) (P10275 whole entry, looked up): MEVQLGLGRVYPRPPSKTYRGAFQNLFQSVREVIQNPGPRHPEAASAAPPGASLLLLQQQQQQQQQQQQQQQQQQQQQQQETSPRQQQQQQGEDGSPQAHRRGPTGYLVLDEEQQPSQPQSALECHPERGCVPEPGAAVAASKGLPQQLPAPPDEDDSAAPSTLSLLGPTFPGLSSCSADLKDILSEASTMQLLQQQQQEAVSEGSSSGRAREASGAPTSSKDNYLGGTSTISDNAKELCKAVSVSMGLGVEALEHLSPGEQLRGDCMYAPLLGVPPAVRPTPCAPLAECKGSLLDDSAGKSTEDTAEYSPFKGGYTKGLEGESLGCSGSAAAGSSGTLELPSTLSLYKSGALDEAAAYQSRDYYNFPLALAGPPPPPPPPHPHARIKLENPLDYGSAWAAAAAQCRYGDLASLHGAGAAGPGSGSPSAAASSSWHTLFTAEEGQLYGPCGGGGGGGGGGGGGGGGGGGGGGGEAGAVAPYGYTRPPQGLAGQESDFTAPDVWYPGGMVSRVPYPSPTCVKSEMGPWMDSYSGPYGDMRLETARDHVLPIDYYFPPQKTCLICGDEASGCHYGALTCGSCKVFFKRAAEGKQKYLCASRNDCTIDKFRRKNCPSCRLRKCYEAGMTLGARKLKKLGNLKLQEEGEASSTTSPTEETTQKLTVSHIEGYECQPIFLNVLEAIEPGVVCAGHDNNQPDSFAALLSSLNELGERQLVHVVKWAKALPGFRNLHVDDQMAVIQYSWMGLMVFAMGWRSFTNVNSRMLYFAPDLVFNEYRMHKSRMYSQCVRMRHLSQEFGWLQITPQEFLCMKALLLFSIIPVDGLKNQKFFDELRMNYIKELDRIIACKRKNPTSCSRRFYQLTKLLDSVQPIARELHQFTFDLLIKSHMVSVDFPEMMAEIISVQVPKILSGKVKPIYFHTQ
In short: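 Agonist mode, 24 h exposure in CHO-K1 ARE-luciferase cells; values reflect luminescence induction over vehicle.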

Measured: AC50

O=C(O)c1cccc(C[C@@H]2COc3ccc(OCc4nc5cc(F)ccc5s4)cc3[C@@H]2O)c1
inactive: [1] | [2] | [3]

CCn1nc(C)c2c1C(=O)NCC(c1ccc(O)cc1)=N2
inactive: [4] | [5] | [3] | [6] | [7]

CC(C)C(=O)Nc1ccc([N+](=O)[O-])c(C(F)(F)F)c1
inactive: [2] | [3] | [6] | [8]

OC(CCl)CCl
inactive: [5] | [3] | [6]

c1ccc(C(O[C@@H]2CCCN(CCc3ccc4c(c3)OCO4)C2)c2ccccc2)cc1
inactive: [6]
active: [4] 11.4 µM | [5] 0.063 µM | [1] 4.2 µM | [2] 25 µM | [3] 38.5 µM

OCCOCCOCCO
inactive: [1] | [2] | [9] | [3] | [7]
active: [5] 6.63 µM

c1ccc2c(c1)-c1cccc3c1c-2cc1ccccc13
inactive: [2] | [3] | [6]

CC[C@H](C)C(=O)O[C@H]1C[C@H](O)C=C2C=C[C@H](C)[C@H](CC[C@@H](O)C[C@@H](O)CC(=O)O)[C@H]21
inactive: [5] | [3] | [7]

CCCCC(CC)C(=O)OCCOCCOCCOC(=O)C(CC)CCCC (stereo not given)
inactive: [5] | [1] | [2] | [9] | [3]

COc1cc(C(C)C)c2c(c1)S(=O)(=O)N(COc1cc(=O)n3cccc(OCCN4CCCCC4)c3n1)C2=O
active: [5] 2.87 µM | [1] 4.47 µM
inactive: [9] | [7] | [8]

OCc1ccccc1
inactive: [5] | [9] | [3] | [6] | [7]

CCOC(N)=O
inactive: [2] | [6]
